# According to PubChem BioAssay (NCATS):
# Inconclusive results are not listed. Where a call stands in place of a potency, no number is given. Calls of active or inactive are those of the source. The call rests on the fitted dose curve; in most records, active means well fitted curve in the direction sought with a large enough effect; inconclusive means small, poorly fitted or top-dose-only effect, or another doubt; inactive means no such curve, though single readings can be large; an effect the other way counts as inactive or inconclusive. Bridge positions count the residues as written; N and C are the ends. Square brackets hold non-standard residues; d marks the D form. Side chains are listed from the residue outwards. Peptide text beside a SMILES is read from it. * marks the point of attachment. Phg(4-OMe) = COc1ccc([C@H](N)C(=O)O)cc1; d(aIle) = CC[C@H](C)[C@@H](N)C(=O)O; d(aThr) = C[C@@H](O)[C@@H](N)C(=O)O; NMeF = CN[C@@H](Cc1ccccc1)C(=O)O; Isobutyryl = CC(C)C(=O)*
# How the values were obtained:
# [1] = system: Zika virus NS2B-NS3 protease (linked construct); assay: Primary screen NINDS Rhodamine qHTS for Zika virus inhibitors (AID 1347160); further: nearly all actives have a fitted effect of over 55% in size; further: potency means the concentration at half of the fitted maximal effect
# In short: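 Purified NS2B-NS3 protease with the NS2B hydrophilic domain joined by a flexible linker (25 nM) in 10 mM Tris-HCl pH 8.0, 0.01% Tween 20, preincubated 15 min at RT with compound; Rhodamine110 peptide substrate 1.5 µM; fluorescence change over 15 min; 4-parameter Hill fit.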
# [2] = OV-KATE Cancer Cell Toxicity qHTS against the NCATS CANVASS Library (AID 1347345)
# In short: (§1)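 1000 cells/well; 4 h settle; 11-pnt titration; 72 h, 37 degrees C, 5% CO2; CellTiter-Glo, 15min RT; luminescence read.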
# [3] = OV-SAHO Cancer Cell Toxicity qHTS against the NCATS CANVASS Library (AID 1347348); further: series mostly up to about 38 µM; nearly all actives have a fitted effect of over 55% in size
# In short: as §1
# [4] = SW1088 Cancer Cell Toxicity qHTS against the NCATS CANVASS Library (AID 1347350); further: nearly all actives have a fitted effect of over 75% in size; further: potency means the concentration at half of the fitted maximal effect
# In short: as §1
# [5] = U-118MG Cancer Cell Toxicity qHTS against the NCATS CANVASS Library (AID 1347351); further: potency means the concentration at half of the fitted maximal effect
# In short: as §1
# [6] = A2780 Cisplatin Sensitive Ovarian Cancer Cell Toxicity qHTS against the NCATS CANVASS Library (AID 1347353); further: nearly all actives have a fitted effect of over 60% in size; further: potency means the concentration at half of the fitted maximal effect
# In short: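 A2780 cells, 750/well, settled 4 h at 37 °C, then treated with an 11-point compound series for 72 h. Viability was read as ATPLite luminescence after 10 min at room temperature, with bortezomib as control.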
# [7] = UWB1.289-WTBRCA1 Cancer Cell Toxicity qHTS against the NCATS CANVASS Library (AID 1347354)
# In short: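 Cells at 1000/well were given compound 4 h after plating in an 11-point series. Viability was read by CellTiter-Glo luminescence after 72 h at 37 degrees C.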
# [8] = HEK293 18hr Apoptosis Induction qHTS against the NCATS CANVASS Library (AID 1347357)
# In short: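 Caspase-3/7 luminescence (DEVD substrate, Caspase-Glo) after 18 h compound exposure of HEK293 cells, 500 cells/well; 11-point series; doxorubicin titration as control.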
# [9] = HEK293 12hr Apoptosis Induction qHTS against the NCATS CANVASS Library (AID 1347361)
# In short: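 500 HEK293 cells/well; cpds pin-transferred, 11-pt conc series; 12 h, 37 degrees C/5% CO2; Caspase-Glo 3/7 added, 15 min RT dark; luminescence.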
# [10] = KB-8-5-11 Cancer Cell Toxicity qHTS against the NCATS CANVASS Library (AID 1347364); further: series mostly up to about 46 µM; nearly all actives have a fitted effect of over 75% in size
# In short: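 KB-8-5-11 cells, 500/well in DMEM + 10% FBS, given compounds in an 11-point series. Incubated 72 h at 37 °C. Viability by CellTiter-Glo luminescence. Confirmation also run with 1 uM tariquidar.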
# [11] = SDT Cancer Cell Toxicity qHTS against the NCATS CANVASS Library (AID 1347365);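 further: SDT canine glioma cells 500 per well in 1536 well plates; series mostly up to about 46 µM; nearly all actives have a fitted effect of over 60% in size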
# In short: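 SDT dog glioma cells (500/well) exposed to an 11-point compound series for 72 hr at 37C, 5% CO2. Cytotoxicity read as ATP content by CellTiterGlo luminescence; bortezomib titration as control.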
# [12] = qHTS for Hypoxia signaling pathway (HIF-1) antagonists against the NCATS CANVASS Library (AID 1347374);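 further: HRE-bla ME-180 cells stimulated with cobalt chloride to stabilize HIF-1alpha; series mostly up to about 38 µM; nearly all actives have a fitted effect of over 60% in size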
# In short: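 HRE-bla ME-180 cells in medium with 0.5% dialyzed FBS received compounds (11-point series) plus CoCl2 (60 uM addition stock) for 17 hrs at 37C. Beta-lactamase activity read with CCF4 (405 nm ex, 460/530 nm em); CellTiter-Glo viability measured in same wells.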
# [13] = qHTS for Antimalaria activity screened against the NCATS CANVASS Library (AID 1347380); further: nearly all actives have a fitted effect of over 40% in size; further: potency means the concentration at half of the fitted maximal effect
# In short: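 Red blood cells infected with P. falciparum Dd2 (2.5% hematocrit final, 0.3% parasitemia) were exposed to compounds in an 11-point qHTS series for 72 hr at 37C under 5% O2 and 5% CO2. Lysis buffer with SYBR Green was then added for 18 hr, and fluorescence was read at 485/535 nm.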
# [14] = qHTS for inhibitors of Wild type Zika virus screened against the NCATS CANVASS Library (AID 1347396);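 further: ATP luminescence of surviving cells so rescue from viral cell killing; series mostly up to about 46 µM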
# In short: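 Vero 766 (African green monkey) cells, 1000 per well, attached overnight, then compounds were added in an 11-point series before wild-type Zika virus infection. After 72 h at 37C, cell viability was read as CellTiter Glo luminescence.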
# [15] = Viability qHTS for inhibitors of the SERCaMP assay screened against the NCATS CANVASS Library (AID 1347400); further: series mostly up to about 92 µM; nearly all actives have a fitted effect of over 70% in size
# In short: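 SH-SY5Y-GLuc SERCaMP MJH297-derived cells, 1000/well, plated 4 h, then exposed to compounds in an 11-point qHTS series for 48 h at 37C. Viability read as CellTiter-Glo luminescence.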
# [16] = HPAF-II 12hr Apoptosis Induction qHTS against the NCATS CANVASS Library (AID 1347358)
# In short: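 HPAF-II cells, 500/well in DMEM + 10% FBS, exposed 12 hours at 37 degrees C to compound (11-point). Caspase-Glo 3/7 added for 15 min at room temperature; luminescence reflects caspase-3/7 activity.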
# [17] = molecular target: Luciferin 4-monooxygenase (Photinus pyralis) (UniProt P08659); assay: Firefly luciferase counterscreen qHTS: Assay Interference Panel against the NCATS CANVASS Library (AID 1347363); further: series mostly up to about 57 µM
# Luciferin 4-monooxygenase (Photinus pyralis), sequence (P08659 whole entry, looked up): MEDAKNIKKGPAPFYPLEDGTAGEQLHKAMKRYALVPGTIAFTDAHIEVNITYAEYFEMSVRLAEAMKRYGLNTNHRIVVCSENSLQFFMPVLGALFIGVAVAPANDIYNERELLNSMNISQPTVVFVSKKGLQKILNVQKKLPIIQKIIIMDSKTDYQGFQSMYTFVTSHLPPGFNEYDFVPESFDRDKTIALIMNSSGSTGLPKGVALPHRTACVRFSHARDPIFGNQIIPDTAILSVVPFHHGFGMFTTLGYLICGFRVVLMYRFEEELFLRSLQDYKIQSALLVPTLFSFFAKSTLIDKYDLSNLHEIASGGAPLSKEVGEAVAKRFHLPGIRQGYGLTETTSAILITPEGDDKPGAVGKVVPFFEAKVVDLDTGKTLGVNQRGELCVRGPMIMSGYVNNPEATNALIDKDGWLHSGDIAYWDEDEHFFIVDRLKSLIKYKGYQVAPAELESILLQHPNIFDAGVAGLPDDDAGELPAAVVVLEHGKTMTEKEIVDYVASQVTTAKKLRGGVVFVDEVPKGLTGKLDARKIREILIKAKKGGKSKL
# In short: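 Purified P. pyralis luciferase (0.04 ug/mL, 4x reagent) added to Tris-acetate buffer with 0.013 mM D-luciferin, 0.013 mM ATP and 13.3 mM Mg-acetate; compounds preincubated 15 min, then luminescence read after 5 min, RT.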
# [18] = MCF7 Cancer Cell Toxicity qHTS against the NCATS CANVASS Library (AID 1347369); further: series mostly up to about 46 µM
# In short: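 Luminescent ATP signal (CellTiterGlo) served as the cytotoxicity read-out after MCF7 breast cancer cells had been incubated 72 hr at 37C with natural products in an 11-point titration.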
# [19] = qHTS for activators of Nrf2/ARE signaling pathway screened against the NCATS CANVASS Library (AID 1347391); further: potency means the concentration at half of the fitted maximal effect; nearly all actives have a fitted effect of over 60% in size
# In short: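 ARE-bla HepG2 beta-lactamase reporter cells exposed to compounds for 16 h at 37C; CCF4 substrate 2 h, fluorescence at ex 405 nm, em 460/530 nm. Viability by CellTiter-Glo luminescence.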
# [20] = Redox Reaction Profiling qHTS: Assay Interference Panel against the NCATS CANVASS Library (AID 1347401)
# In short: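 Compounds in 11-point series incubated with 5 uM resazurin and 200 uM DTT in 50 mM HEPES pH 7.3, 50 mM NaCl. Resorufin fluorescence (Ex 525/Em 598) read before and after 15 min in the dark.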
Compound,Potency [1],Potency [2],Potency [3],Potency [4],Potency [5],Potency [6],Potency [7],Potency [8],outcome [9],Potency [10],Potency [11],Potency [12],Potency [13],outcome [14],Potency [15],Potency [16],Potency [17],Potency [18],Potency [19],Potency [20]
CC[C@H](C)[C@H]1NC(=O)[C@@H](NC(=O)C(C)C)[C@@H](C)OC(=O)[C@H](COC(=O)CNC(C)=O)NC(=O)[C@@H]([C@@H](C)O)NC(=O)[C@H](Cc2ccccc2)N(C)C(=O)[C@H](c2ccc(OC)cc2)NC1=O (Isobutyryl-T[d(aIle)][Phg(4-OMe)][NMeF][d(aThr)]S([Gly-Ac]); ester 1-C),inactive,inactive,inactive,inactive,inactive,inactive,inactive,inactive,inactive,inactive,inactive,inactive,inactive,inactive,inactive,–,–,–,–,–
C=C[C@@]1(C)CC[C@@H]([C@H](C)C(=O)/C=C/C(C)(C)O)O1,55.3 µM (active),inactive,–,inactive,inactive,–,inactive,inactive,inactive,–,–,–,inactive,inactive,–,inactive,inactive,inactive,13.2 µM (active),–
C[C@]12CC[C@]3(C1)[C@H](CC2=O)C[C@@H](OC(=O)c1ccccc1)[C@H]1[C@](C)(C(=O)O)CCC[C@@]13C,19.6 µM (active),inactive,–,1.49 µM (active),inactive,16.6 µM (active),inactive,–,inactive,–,–,–,0.0133 µM (active),–,–,inactive,inactive,–,3.71 µM (active),inactive
C=CC(CCCCC)C1C(=O)NC(=O)C1C(=O)C1C(/C=C/C)C=CC2CC(C(=O)O)CC(C)C21 (stereo not drawn),3.92 µM (active),inactive,–,9.43 µM (active),21.1 µM (active),7.43 µM (active),–,inactive,–,–,inactive,–,–,–,inactive,inactive,inactive,–,3.31 µM (active),inactive
C=C1CC[C@@H](Br)C(C)(C)[C@]12CC=C(C)C(=O)C2,inactive,inactive,inactive,–,inactive,inactive,inactive,inactive,inactive,inactive,inactive,inactive,inactive,inactive,inactive,–,–,inactive,16.6 µM (active),inactive
C/C=C(/C)c1cc(O)c(C)c2c1Oc1cc(O)cc(C)c1C(=O)O2,24.7 µM (active),inactive,inactive,–,inactive,inactive,inactive,inactive,inactive,–,inactive,–,inactive,inactive,inactive,–,inactive,–,–,inactive
